# Data reported in PubChem BioAssay (NCI).
# The panel holds about 83,000 compounds, 20% with a hit somewhere; the sample as a whole holds those more often.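 Plates (96-well) were seeded with cells, treated with compound at one concentration, and incubated for 48 hours before percent growth was determined.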 The source made the active and inactive calls. The calls were made as follows: active = growth percent below 10; inactive = the rest.
# System: OVCAR-8 ovarian
# Assay: NCI-60 one-dose screen, 48 h (100 = growth as untreated, 0 = no growth, -100 = all killed)
# Settings: 10 µM unless noted
row,SMILES,growth
1,CCOC(=O)C(=O)CC(=O)N1C(=S)NC(=O)C1CC(C)C (centres undefined),101% (inactive)
2,COC(=O)C(Cc1ccccc1)Nc1nc(NC(Cc2ccccc2)C(=O)OC)nc(N2CCOCC2)n1 (centres undefined),99.6% (inactive)
3,COc1c(N2CC3CCCNC3C2)c(F)cc2c(=O)c(C(=O)N/N=C/c3ccc(F)cc3)cn(C3CC3)c12 (centres undefined),91.7% (inactive)
4,CC(=O)C1=C(C)NC(NNC(N)=S)=NC1c1ccccc1 (centres undefined),107% (inactive)
5,Cn1cc(-c2nnc(N)nc2-c2c[nH]c3ccc(F)cc23)c2cc(F)ccc21,90.3% (inactive)
6,Oc1[nH]c2ccccc2c1Nn1c(N=N/C=c2/ccc3c(c2)C=NN=3)n[nH]c1=S,105% (inactive)
7,Cc1ccc2c(c1)C13C(=C2Br)CCCN1C(=O)c1ccccc13 (centres undefined),99.5% (inactive)
8,CCO/C=N/C1=C(C#N)C(c2ccc(Cl)cc2)c2sc3c(CC)cccc3c2O1 (centres undefined),28.5% (inactive)
9,C=C(C=O)[C@@H]1CC[C@]2(COC(C)=O)CC[C@]3(C)C(CC[C@@H]4[C@@]5(C)CC[C@H](OC(C)=O)C(C)(C)[C@@H]5CC[C@]43C)[C@@H]12 (some centres undefined),15.3% (inactive)
10,O=C(O)c1ccc(-n2cc(CNc3cc(F)c(F)c(F)c3)c(-c3ccc(F)cc3)n2)cc1,83.9% (inactive)
11,COc1cc2nc(Cl)nc(Nc3cccc(C4=Nc5c(N)nc(N)nc5NC(c5ccc(Cl)cc5)C4)c3)c2cc1OC (centres undefined),29.1% (inactive)
12,CNC(=O)c1cc(N2CCc3cc(NC(=O)Nc4ccc(Cl)c(C(F)(F)F)c4)ccc32)ccn1,62.8% (inactive)
13,N=c1c2cc(-c3ccccc3)oc2ncn1/N=C/c1ccc(Br)cc1,80.7% (inactive)
14,NC(N)=Nc1ccc(Oc2cccc(NC(N)=Nc3ccc(Br)c(C(F)(F)F)c3)c2)cc1,65.5% (inactive)
15,CN(Cc1ccccc1)S(=O)(=O)/N=C1\NC(=O)NC1=C(Cl)Cl,93.9% (inactive)
16,COc1ccc(S(=O)(=O)NCCCNc2nccc(-c3[nH]c(-c4ccccc4)nc3-c3ccc(Cl)c(O)c3)n2)cc1,67% (inactive)
17,O=C(CN1CCN(c2cc(=O)n(-c3ccccc3)c3ccccc23)CC1)Nc1nc(-c2ccc(Cl)cc2)cs1,59.4% (inactive)
18,CC(=O)c1nnn(-c2c(C(=O)n3nc(C)cc3C)sc(=S)n2-c2ccccc2)c1C,103% (inactive)
19,O=C1[C@H]2Cc3c([nH]c4ccccc34)[C@@H](c3ccc(Br)cc3)N2C(=O)CN1C1CCN(CC2CCCCC2)CC1,-48.5% (active)
20,NS(=O)(=O)c1ccc(Nc2nc(Nc3ccccc3)nc3nnc(SCC(=O)NC4CCCCC4)n23)cc1,99.8% (inactive)

row,SMILES,growth
1,Cn1ccnc1C(=O)/C=C/C=C/c1ccc(C(=O)Nc2ccc(F)cc2)cc1,13.6% (inactive)
2,O=C1[C@H]2Cc3c([nH]c4ccccc34)[C@@H](c3ccc(Cl)cc3)N2C(=O)CN1C1CCN(Cc2ccccc2)CC1,72.7% (inactive)
3,NC(N)=Nc1ccc(Oc2cccc(Nc3ccc(Br)c(C(F)(F)F)c3)c2)cn1,-60.6% (active)
4,CCn1c2ccccc2c2cc(-n3nncc3-c3ccccc3)ccc21,27% (inactive)
5,CN1CCN(Cc2ccc(NC(=O)c3cncc(C#Cc4cnc5ccc(OCC(C)(C)O)nn45)c3)cc2C(F)(F)F)CC1,6.58% (active)
6,Cc1ccc(-n2c(/C=C3\C(=O)Nc4ccccc43)ccc2CO)cc1,94.3% (inactive)
7,Cc1c(F)cc(C(N)=O)cc1NCC(=O)Nc1ccc([N+](=O)[O-])cc1,99.8% (inactive)
8,CCOC(=O)c1c(N)c(C#N)cn1-c1cc(OC)c(OC)c(OC)c1,102% (inactive)
9,O=c1[nH]c(Sc2sc3ccc(Cl)cc3c2CBr)nc(=S)[nH]1,41.2% (inactive)
10,CC(=O)c1ccc(Nc2nc(SCC(C)C)nc(-c3ccccc3)c2C#N)cc1,70% (inactive)
11,CS(=O)(=O)c1ncc(-c2ccccc2)cn1,99.3% (inactive)
12,CNC(=O)c1c(NC(=O)c2ccccc2C(F)(F)F)sc2c1CCC(=O)C2,24.6% (inactive)
13,NC(N)=Nc1ccc(Nc2cccc(Oc3ccc(Cl)c(C(F)(F)F)c3)c2)cn1,27.4% (inactive)
14,CC(C)c1ccc(NCc2cn(-c3ccc(C(=O)O)cc3)nc2-c2cc(C(F)(F)F)cc(C(F)(F)F)c2)cc1,85% (inactive)
15,COc1cc2nc(Cl)nc(Nc3cccc(C4=Nc5c(N)nc(N)nc5NC(c5ccccc5)C4)c3)c2cc1OC (centres undefined),67.2% (inactive)
16,O=C(CCn1c[n+](CC(=O)c2ccc(F)cc2)c2ccccc21)Nc1cccc2cccnc12,86.9% (inactive)
17,COc1cc(-c2nc(-c3ccccc3)[nH]c2-c2ccnc(NCCCNS(=O)(=O)c3cccc(F)c3)n2)ccc1Cl,31.7% (inactive)
18,N#Cc1c(NC(=O)c2cccc(C(F)(F)F)c2F)sc2c1CCC(=O)C2,11.7% (inactive)
19,COC[C@]12CCC(C)(C)C[C@H]1C1=CC[C@@H]3[C@@]4(C)CCCNC(C)(C)[C@@H]4CC[C@@]3(C)[C@]1(C)CC2,52.2% (inactive)
